Compounds with a hit are over-represented: about 9.4% of the library has one in this group of screens.
NPC1 prom act – qHTS Assay for NPC1 Promoter Activators | Huh7 NPC1 promoter luciferase reporter, 24 h | Potency, µM (doses to about 9.22 µM), inactives show at the highest dose activation, most hits filed as activators | 2.4% of 320,000 active; note: % of control where 0% means no effect; nearly all actives have a fitted effect of over 60% in size
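Cells: Huh7 expressing luciferase under the NPC1 promoter, 1500/well. Seeded 2 h, compound added, incubated 24 h at 37 °C. Luciferase reagent, 10 min ambient, then luminescence.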
ELG1 DNA repair – qHTS screen for small molecules that inhibit ELG1-dependent DNA repair in human embryonic kidney (HEK293T) cells expressing luciferase-tagged ELG1; HEK293T ELG1-luciferase reporter, luminescence, 16 h; DNA damage induced by 5-fluorouridine; Potency, µM (top dose mostly 46.1 µM), for the others: at the highest dose activity change, negative = inhibition, actives largely listed as inhibitors; 2.3% of 330,000 active; AID 504467, 2011; note: % is set by controls: 0 for no effect and ±100 for the full control effect; nearly all actives have a fitted effect of over 55% in size
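Step one: seed 2,000 cells per well. Step two: pin-transfer compound or DMSO alongside 5-fluorouridine. Step three: incubate 16 hr, 37 °C, 5% CO2. Step four: add ONE-Glo, wait 30 min, read luminescence.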
SMN2 splice up – qHTS Assay for Enhancers of SMN2 Splice Variant Expression. HEK293 SMN2-luciferase splicing reporter, luminescence, 30-36 h. Potency, µM (titrated, usually from 46.1 µM), without a hit: at the highest dose activity change, positive = activation, actives largely listed as activators. 2.8% of 210,000 active. AID 1458, 2008; note: % of control where 0% means no effect; nearly all actives have a fitted effect of over 55% in size
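HEK293 cells carry an SMN2 […]–luciferase reporter in which exon 7 inclusion puts luciferase in frame. Cells were plated 10-12 h before compound addition, then incubated 30-36 h at 37C. ONE-Glo luminescence was read; sodium butyrate at 4.5 mM final served as control.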
ELG1 genotoxic – qHTS screen for small molecules that induce genotoxicity in human embryonic kidney (HEK293T) cells expressing luciferase-tagged ELG1. 1.3% of 330,000 active. AID 504466, 2011. Potency, µM (series often up to 46 µM), without a hit: at the top dose activity change, positive = activation, actives largely listed as activators. HEK293T ELG1-luciferase reporter, luminescence, 16 h; note: % of control where 0% means no effect; nearly all actives have a fitted effect of over 60% in size
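Reporter readout depends on ELG1 protein level, which increases with genetic stress. After 16 hr compound exposure at 37 °C, luciferase activity was quantified using ONE-Glo.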
FLuc modulator – qHTS profiling assay for firefly luciferase inhibitor/activator using purifed enzyme and Km concentrations of substrates (counterscreen for miR-21 project). purified FLuc, Km substrates, luminescence inhibition. Potency, µM (top dose mostly 57.5 µM), without a hit: at the top dose activity change, negative = inhibition, hits mostly inhibitors. 6.9% of 360,000 active. AID 588342, 2011;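 note: plate controls were vehicle for no effect and reference inhibitor for full effect; nearly all actives have a fitted effect of over 55% in size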
Target sequence (P08659 whole entry, looked up): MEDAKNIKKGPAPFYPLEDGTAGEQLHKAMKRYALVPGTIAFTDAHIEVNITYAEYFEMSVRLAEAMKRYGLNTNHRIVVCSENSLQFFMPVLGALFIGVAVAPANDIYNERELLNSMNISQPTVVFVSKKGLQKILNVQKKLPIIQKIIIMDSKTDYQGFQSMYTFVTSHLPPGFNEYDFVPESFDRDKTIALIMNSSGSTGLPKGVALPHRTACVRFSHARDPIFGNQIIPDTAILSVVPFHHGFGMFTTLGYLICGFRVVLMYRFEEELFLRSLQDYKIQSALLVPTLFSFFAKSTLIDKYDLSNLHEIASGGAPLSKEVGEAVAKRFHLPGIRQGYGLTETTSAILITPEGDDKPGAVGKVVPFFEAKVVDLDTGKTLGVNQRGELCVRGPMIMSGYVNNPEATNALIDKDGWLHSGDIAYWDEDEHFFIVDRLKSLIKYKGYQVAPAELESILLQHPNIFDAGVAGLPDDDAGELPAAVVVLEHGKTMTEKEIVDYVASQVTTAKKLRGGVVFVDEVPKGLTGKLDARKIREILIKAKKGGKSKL
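Purified P. pyralis luciferase (10nM final) with 10uM D-luciferin and 10uM ATP (Km levels) in 50mM Tris acetate pH 7.5, 10mM Mg acetate, 0.01% Tween-20, 0.05% BSA; qHTS 6-point titration, ~60 µM downward; luminescence read.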
Rab9 prom act – qHTS Assay for Rab9 Promoter Activators; AID 485297, 2010; Huh7 Rab9 promoter-luciferase reporter, luminescence, 24 h; Potency, µM (highest dose often 9.22 µM), for inactives: top-dose activation, negative = inhibition, hits mostly activators; 2.8% of 320,000 active; note: % of control where 0% means no effect; nearly all actives have a fitted effect of over 60% in size
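Using Huh7 cells stably transfected with Rab9 promoter–luciferase, compounds were incubated 24 h at 37 °C, 5% CO2; luciferase luminescence was read 10 min after reagent addition.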
* = called active by the depositor; ? = inconclusive; . = no result given; [ ] = another dose, or the depositor's remark. Calls come from the whole dose curve; as a rule, active = well fitted curve in the direction sought with a large enough effect; inconclusive = small, poorly fitted or top-dose-only effect, or another doubt; inactive = no such curve, though single readings can be large; an effect the other way counts as inactive or inconclusive. Potency is the fitted concentration of half-maximal effect.

SMILES | NPC1 prom act | ELG1 DNA repair | SMN2 splice up | ELG1 genotoxic | FLuc modulator | Rab9 prom act
Cc1cc(C)nc(NC(=O)COc2ccc(Cl)cc2)c1 | . | . | -5%[9.22 µM] | . | . | .
Cc1ccc(/C=N/Nc2ccccn2)s1 | ? | ? | . | ? | 11µM* | ?
Cc1ccc(NC(=O)COc2ccc(N(C)C(=O)C(C)(C)C)cc2)cc1S(=O)(=O)N1CCCCC1 | . | 8.2µM* | . | -7% | . | .
O=C(c1ccc(Oc2ccccc2)cc1)C1CCCN(C(=O)c2cnccn2)C1 (stereo not drawn) | 2% | 21µM* | . | -11% | 0% | -7%
O=C(N/N=C/c1ccc(Cl)cc1)c1cc2c(s1)-c1ccccc1CC2 | -17% | -10% | 19% | 0% | -2% | -10%
COc1ccc(NC(=O)CCCc2ccc(OC)c(C)c2)cc1 | 3% | -4% | . | -4% | -9% | 9%
Cc1cccn2cc(CSc3ccccc3N)nc12 | 2.2µM* | ? | ? | 6.5µM* | 6µM* | 2.5µM*
O=C(Cc1c(F)cccc1Cl)NNC(=O)c1cccs1 | . | ? | . | 3% | . | .
O=S(=O)(c1ccc(F)cc1)N(Cc1nc(-c2ccc(Cl)cc2)no1)C1CCCCC1 | . | . | 6% | . | -2% | .
COc1ccc(-c2cc3nc4n(c(=O)c3s2)CCCCC4)cc1 | 0.63µM* | ? | . | 2.6µM* | 1.3µM* | 0.71µM*
O=C(Nc1ccc2c(c1)N(C1CCCC1)C(=O)c1ccccc1S2)c1cccc(F)c1 | . | . | . | . | 7% | .
COc1ccc(C)cc1NC(=O)c1cc2c(=O)n3cccc(C)c3nc2s1 | . | . | -3% | . | -2% | .
CCOC(=O)c1c(C)[nH]c(C(=O)COC(=O)c2c(CC)noc2C)c1C | -1% | -10% | . | -7% | 0% | -5%
CCOC(=O)c1ccc(NC(=O)C2=C(C)C(=O)OC23CCN(C(C)C)CC3)cc1 | . | . | . | . | -5% | .
Cc1ccc2oc(C(=O)Nc3ccc(S(=O)(=O)Nc4onc(C)c4C)cc3)c(C)c2c1 | 24% | ? | . | ? | 7.6µM* | ?
CCCNC(=O)Cn1cnc2sc(C(=O)N3CCN(Cc4ccc5c(c4)OCO5)CC3)c(C)c2c1=O | -9% | ? | -65% | 6% | 8% | -9%
COc1ccc(CCNC(=O)c2ccc3c(c2)N(Cc2ccc(F)cc2)C(=O)CS3)cc1OC | . | . | . | . | -4% | .
COc1ccc(Cn2c(SCC(=O)NCc3ccc(Cl)cc3)nc3ccsc3c2=O)cc1 | . | . | . | . | -1% | .
CN(C)C(=O)COC(=O)/C=C/c1cn(-c2ccccc2)nc1-c1cccs1 | -3% | -4% | 7% | -5% | 19µM* | 0%
CCN=C1S/C(=C\c2cc(OCC)c(O)cc2Br)C(=O)N1CC | -5% | 18µM* | -26% | -4% | 3% | 2%
COC(=O)c1cc(-c2cccc(OC)c2)on1 | -2% | -14% | -11% | 2% | 12µM* | -3%
O=C(Nc1cc(S(=O)(=O)N2CCOCC2)ccc1N1CCOCC1)c1ccccc1[N+](=O)[O-] | . | 0% | . | 0% | . | .
CCOC(=O)c1c(C)[nH]c(C(=O)N(C)Cc2cccc(OC)c2OC)c1C | 5% | 16µM* | . | 0% | 0% | -3%
CC(C)(C)c1ccc(-c2nc3[nH]c(=O)cc(NC(=O)c4ccco4)n3n2)cc1 | 4µM* | ? | . | ? | 0.43µM* | 1.1µM*
COc1ccccc1N1C(=O)S/C(=C\c2cc(C)n(C)c2C)C1=O | 3.5µM* | ? | 14µM* | ? | 12µM* | 2.5µM*
SMILES | NPC1 prom act | ELG1 DNA repair | SMN2 splice up | ELG1 genotoxic | FLuc modulator | Rab9 prom act
O=C(CCC(=O)N1CC2CCCN2c2ccccc21)NCc1ccccc1F (stereo not drawn) | . | . | . | . | 4% | .
Cc1cc(S(=O)(=O)N2CCN(Cc3noc(CCC(=O)N4CCCCC4)n3)CC2)ccc1F | . | . | . | . | -1% | .
CCC(=O)c1ccc(OCc2ccccc2)c(OC)c1 | ? | ? | 14µM* | ? | ? | ?
CCC(=O)N1CCc2cc(S(=O)(=O)NC(CC(C)C)C(=O)NCCc3ccccc3)ccc21 (stereo not drawn) | . | . | 5% | . | -4% | .
N#C/C(=C\c1ccc(N2CCCCC2)o1)C(=O)Nc1cccc(Br)c1 | 2.5µM* | ? | -15% | ? | 2.7µM* | 2µM*
CCCCNC(=O)c1nnn(-c2ccccc2)c1N | ? | ? | 13µM* | ? | ? | ?
c1ccc(-c2ccc(-c3csnn3)cc2)cc1 | 2.2µM* | ? | ? | 13% | ? | 2µM*
CC(C)CN(CC(C)C)c1nnc(NC(=O)Nc2cccc(C(F)(F)F)c2)s1 | . | . | . | . | 2% | .
COc1ccc(CNC(=O)c2cc(-c3cccs3)nc3ccccc23)c(OC)c1 | . | . | 2% | . | -16% | .
Cc1ccc(NC(=O)C[n+]2cc(-c3ccc(C)cc3)n3c2CCC3)cc1 | 1% | 0% | . | -5% | 1% | 0%
Cc1ccc(CNC(=O)CN2C(=O)CSc3ccc(S(=O)(=O)N4CCCC4)cc32)cc1 | . | . | . | . | -7% | .
C/C(=C\c1ccccc1)C(=O)Nc1cc(C)on1 | 20% | ? | -33% | ? | 15µM* | ?
CC(C)(C)c1ccc(C(=O)Nc2cccc([N+](=O)[O-])c2)cc1 | 2.5µM* | ? | 11µM* | ? | 1.7µM* | 2.2µM*
Cc1c(C(N)=O)sc2nc(-c3ccccc3)cn12 | ? | ? | 30% | ? | 19µM* | ?
Clc1ccccc1Cn1nnc(-c2ccccc2)n1 | 27% | ? | ? | ? | 21µM* | ?
O=C1ON=C(c2ccccc2)/C1=C\c1ccco1 | 8% | ? | . | 16% | ? | 0%
Cc1cccc(/C(N)=N/OC(=O)COc2ccccc2Cl)c1 | 22% | ? | ? | ? | 19µM* | 16%
COC(=O)c1ccccc1NC(=O)c1ccc2c(c1)OCCCO2 | ? | ? | . | ? | 19µM* | 2µM*
COc1ccc(NC(=O)c2ccc(-c3nc(CSc4ccc(C)cc4)c(C)o3)cc2)cc1Cl | . | . | . | . | -7% | .
CCn1c(SC)nnc1-c1c[nH]c2ccccc12 | 12% | 3% | -43% | 26% | ? | 0%

Screens (PubChem)
